Shiga inhibitor = inhibitors of Shiga toxin in Vero cells | Vero cells, Shiga toxin protein synthesis inhibition reporter | inhibition, % at 38.7 µM | 290,000 tested, 9.2% active; in the data active = inhibition mostly above about 28%, no sharp cut-off; inactive = mostly below about 43%; also: 0% is about no effect
Pf growth 48h = P. falciparum growth inhibition at 48 hours (one generation). 310,000 tested, 5.9% active. AID 504832. P. falciparum luciferase growth in erythrocytes, 48 h. Potency, µM (doses to about 28.7 µM), without a hit: at the highest dose activity change, negative = inhibition, actives largely listed as inhibitors; also: potency is read from the fitted curve at half-maximal effect; % is scaled to controls: 0 for no effect and ±100 for the full control effect
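Cell-based growth assay: transgenic P. falciparum expressing firefly luciferase, cultured in red cells within RPMI 1640 containing 0.5% w/v Albumax, 24 mM bicarbonate and gentamycin. A drop in luciferase activity indicates inhibition.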
Pf growth 96h = P. falciparum growth inhibition at 96 hour, primary screen for plastid delayed-death inhibitors; P. falciparum luciferase reporter growth, 96 h; Potency, µM (highest dose often 28.7 µM), for the others: at the top dose activity change, negative = inhibition, most hits filed as inhibitors; 320,000 tested, 6.9% active; also: potency is read from the fitted curve at half-maximal effect; % is scaled to controls: 0 for no effect and ±100 for the full control effect
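Infected RBCs, 2% Hct / 0.05% parasitemia final; luciferase-reporter P. falciparum; cpd 96 h, 37 C, 5% CO2; luciferase detection reagent; luminescence.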
Cycloheximide cs = counter-screen for Shiga toxin inhibitors: cycloheximide protein synthesis inhibition. cell reporter, cycloheximide protein synthesis inhibition counterscreen. AID 2314. max response, %. 300,000 tested, 12% active; in the data active = max response mostly above about 13%, no sharp cut-off; inactive = mostly below about 14%; also: read at 38.3 µM for the half of the compounds with a filed dose; 0% is about no effect
NS1 inh = inhibitors of influenza NS1 protein function; Potency, µM (top dose mostly 46.1 µM), without a hit: at the top dose activity, positive = more growth; 270,000 tested, 0.4% active; AID 2326; calls by dose curve; also: potency is read from the fitted curve at half-maximal effect; actives are rising curves; nearly all actives have a fitted effect of over 50% in size
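A cell-based growth assay was used: compounds that relieve NS1-induced slow growth of budding yeast raise OD600. Assay medium was yeast nitrogen base with ammonium sulphate and -URA supplement, pH 6.0, with 2% galactose.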
* = called active by the depositor; ? = inconclusive; / = not tested or not shown; [ ] = another dose, or the depositor's remark. Compounds with a hit are over-represented: about 21% of the library has one in this group of screens. Unless noted, calls follow the shape of the dose curve; as a rule, active = well fitted inhibition curve with a large enough effect; inconclusive = small, poorly fitted or top-dose-only effect, or another doubt; inactive = no such curve, though single readings can be large or run the other way.

SMILES	Shiga inhibitor	Pf growth 48h	Pf growth 96h	Cycloheximide cs	NS1 inh
CCCCC(=O)Nc1cccc(-c2cn3ccccc3n2)c1	108.3	41.0%	65.1%	29.3*	-6.8%
O=C(Oc1ccc(-c2nnco2)cc1)C1CCN(C(=O)c2ccc(F)cc2)CC1	-10.9	3.4%	2.7%	0.9	-0.5%
O=C(CN1C(=O)COc2ccccc21)N(Cc1cccnc1)Cc1ccccc1F	-3.9	?	9.5%[5.75 µM]	-1.7	-7.8%
Cc1ccc(O)c(C(=O)c2cnn(-c3ccccc3)c2)c1	108.4*	96.8%	/	26.9*	-6.1%
O=C(COc1ccccc1)NNc1nc2ccccc2s1	63.4*	25.5%	29.5%	33.8*	0.3%
Cc1ccsc1C1Nc2ccccc2C(=O)N1O (stereo not given)	46.6*	-14.7%	?	20.2*	-0.3%
O=C(Nc1ccccc1N1CCCCC1)c1ccc([N+](=O)[O-])o1	/	10.4µM*	8.28µM*	/	/
COc1ccc(C2CC(c3ccc(Cl)cc3)=NN2C(C)=O)cc1 (stereo not given)	29.6*	9.1%	?	34.2*	-8.7%
CN=C1S/C(=C\c2ccc(Cl)cc2)C(=O)N1C	26.2	17.0%	56.1%	6.2	-15.5%
COc1cc(OC)c(OC)cc1/C=N/NC(=O)c1cc(-c2cccn2C)n[nH]1	-19.1	?	?	-2.2	-0.6%
COCCNC(=O)CN(C(=O)Cn1nnc2ccccc21)c1cc(C)cc(C)c1	-9.1	22.6%	3.5%	-1.7	3.9%
Cc1ccc(CS(=O)(=O)c2ccccc2-c2nnc(-c3ccc(Cl)cc3)o2)cc1	-13.3	1.1%	-37.4%	-2.5	23.7%
CC[C@H](C)[C@H](NC(=O)[C@H](Cc1ccccc1)NC(=O)[C@H](CCC(=O)O)NC(=O)[C@H](CCCCN)NC(=O)[C@H](C)NC(=O)[C@H](C)NC(=O)[C@H](CCC(N)=O)NC(=O)CNC(=O)[C@H](CCC(=O)O)NC(=O)[C@H](CC(C)C)NC(=O)[C@H](Cc1ccc(O)cc1)NC(=O)[C@H](CO)NC(=O)[C@H](CO)NC(=O)[C@@H](NC(=O)[C@H](CC(=O)O)NC(=O)[C@H](CO)NC(=O)[C@@H](NC(=O)[C@H](Cc1ccccc1)NC(=O)[C@@H](NC(=O)CNC(=O)[C@H](CCC(=O)O)NC(=O)[C@H](C)NC(=O)[C@@H](N)Cc1cnc[nH]1)[C@@H](C)O)[C@@H](C)O)C(C)C)C(=O)N[C@@H](C)C(=O)N[C@@H](Cc1c[nH]c2ccccc12)C(=O)N[C@@H](CC(C)C)C(=O)N[C@H](C(=O)N[C@@H](CCCCN)C(N)=O)C(C)C	-2.8	/	/	10.1	/
Cc1nc([N+](=O)[O-])cn1CC(O)c1ccccc1 (stereo not given)	-16.0	7.6%	35.4%	-2.2	-0.1%
CC(N)C(=O)NCC(=O)NC1CSSCC(C(=O)O)NC(=O)C(CO)NC(=O)C(C(C)O)NC(=O)C(Cc2ccccc2)NC(=O)C(C(C)O)NC(=O)C(CCCCN)NC(=O)C(Cc2c[nH]c3ccccc23)NC(=O)C(Cc2ccccc2)NC(=O)C(Cc2ccccc2)NC(=O)C(CC(N)=O)NC(=O)C(CCCCN)NC1=O (stereo not given)	/	1.0%	?	/	/
Cc1ccc(NC(=O)c2snc3ccc(Cl)cc23)cc1C	32.2*	202.4%	0.0%	37.7*	4.1%
COc1cccc(CN2CCC(CO)(CC3CCCCO3)CC2)c1 (stereo not given)	-10.8	-19.6%	9.28µM*	2.5	5.6%
CCN1CCCC1CNC(=O)C(=O)Nc1ccccc1OC (stereo not given)	-3.1	13.6%	47.0%	-0.8	11.0%
COc1ccc(/C(C)=N/NC(=O)C2C3CCCCC32)c(OC)c1 (stereo not given)	40.6*	-11.3%	0.2%	12.0	13.0%
CC1CCN(C(=O)c2cc(S(=O)(=O)N3CCCCC3)c[nH]2)CC1	1.7	13.3%	-10.4%	0.7	7.0%
Cc1ccc(-c2csc(Nc3ccccn3)n2)cc1	/	-24.9%	?	35.0*	-25.1%
CSc1nnc(CCNC(=O)OC(C)(C)C)o1	54.1*	29.0%	-3.0%	13.0	-0.4%
CCOC(=O)c1cc2sccc2n1CC(=O)OC	-14.1	4.7%	/	0.9	-130.9%
CCNc1nc(C#N)nc2c1ncn2-c1cc(F)cc(F)c1	/	1.65µM*	?	/	/
COc1ccc(S(=O)(=O)N2CCC(C(=O)NCC3CCCCC3)CC2)cc1	1.1	-14.2%	34.7%	-1.6	-25.2%
SMILES	Shiga inhibitor	Pf growth 48h	Pf growth 96h	Cycloheximide cs	NS1 inh
COc1cccc(-c2ncc3ccccn23)c1	71.2*	166.1%	55.1%	36.3*	4.3%
Cc1nn(-c2ccccc2)c(Cl)c1/C=N/Nc1nncc(=O)[nH]1	42.6	6.7%	-8.0%	11.7*	-1.9%
CC(C)OC(=O)Nc1ccc2c(c1)N(C(=O)N1CCN(C)CC1)c1ccccc1CC2	15.9	0.0%	?	29.8*	-3.4%
Cc1cc(OCC(=O)NCCCN2CCOCC2)c2c(C)cc(=O)oc2c1	-6.4	23.2%	45.6%	-2.7	-3.9%
CC(C)Nc1nc(-c2ccncc2)nc(-c2ccc(Cl)cc2)c1C#N	4.7	?	?	-1.9	-2.8%
COc1ccc(C(=O)CC(SCC(NC(C)=O)C(=O)O)c2ccc(Cl)cc2)cc1OC (stereo not given)	30.1	4.0%	?	-2.1	-0.4%
COc1ccc(C2=NCN(c3ccc(C)cc3)C(=S)N2)cc1	41.7	/	7.3%	36.1*	-8.8%
CCOC(=O)c1c(NC(=O)CSc2nnc(C)s2)sc2c1CCN(C)C2	-6.8	6.57µM*	?	-2.3	?
CCN1C(=O)/C(=C/c2ccc(N3CCCC3)cc2)NC1=S	24.1	17.8%	8.28µM*	65.7*	?
CC(C)C[C@H]1CN=C(Nc2ccccc2)N1CC1CCC(C)CC1 (stereo not given in full)	-4.8	?	?	-3.5	-0.2%

Assay outcomes as filed in PubChem.
